# Measurements taken from PubChem BioAssay.
# Values without a mark were called inactive. Entries that show only a call come without a potency. For some of these results: Potency and affinity values are given separately. Activity calls are given as the source filed them. Unless noted, how the calls were made is not given here.
# Key:
# [1] = antimalarial activity against Dd2 strain (AID 2302;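 active means growth inhibition above 50% at the single 2 µM test dose, taken to imply half-maximal potency below 2 µM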); conditions: P. falciparum Dd2 in RBCs, LDH growth readout, 72 h; at 2 µM; active compounds read high
# [2] = HepG2 cytotoxicity, primary screen, cytotoxicity control for P. falciparum antimalarial project, cell-based, ATP luminescence (AID 2303;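 active means inhibition above 50%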); conditions: HepG2 viability, 24-48 h, at 10 µM, active compounds read high
# [3] = target: L-lactate dehydrogenase (Plasmodium falciparum (isolate CDC / Honduras)) (UniProt Q27743); experiment: PfLDH activity inhibition – cell lysate, 3D7 strain, counter-screen for P. falciparum growth inhibition project (AID 2304); conditions: P. falciparum 3D7 crude extract, LDH APAD/NBT absorbance; at 2 µM; active compounds read high
# Sequence of L-lactate dehydrogenase (Plasmodium falciparum (isolate CDC / Honduras)) (Q27743 whole entry, looked up): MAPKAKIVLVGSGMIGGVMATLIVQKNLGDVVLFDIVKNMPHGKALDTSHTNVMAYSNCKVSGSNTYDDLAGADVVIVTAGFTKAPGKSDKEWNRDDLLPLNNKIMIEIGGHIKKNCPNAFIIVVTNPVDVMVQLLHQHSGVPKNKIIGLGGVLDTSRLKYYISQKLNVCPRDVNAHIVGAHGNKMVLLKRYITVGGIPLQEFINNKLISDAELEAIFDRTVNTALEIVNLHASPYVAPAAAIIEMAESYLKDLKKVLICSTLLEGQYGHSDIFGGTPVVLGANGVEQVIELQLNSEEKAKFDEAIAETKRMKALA
# [4] = inhibition of 3D7 malaria parasite growth – strain 3D7 (AID 2306); conditions: P. falciparum 3D7 erythrocytic growth, LDH absorbance, 72 h; at 2 µM; active compounds read high
# [5] = target: Calcium-dependent protein kinase 1 (Plasmodium falciparum (isolate 3D7)) (UniProt P62344); experiment: PfCDPK1 kinase inhibitors, biochemical, TCAMS library (AID 1159585; cut-off not given, nearly all actives have IC50 up to about 0.98 µM;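 further: inhibitors leave more ATP so luminescence rises with inhibition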); conditions: recombinant PfCDPK1, Kinase-Glo ATP depletion luminescence
# Sequence of Calcium-dependent protein kinase 1 (Plasmodium falciparum (isolate 3D7)) (P62344 whole entry, looked up): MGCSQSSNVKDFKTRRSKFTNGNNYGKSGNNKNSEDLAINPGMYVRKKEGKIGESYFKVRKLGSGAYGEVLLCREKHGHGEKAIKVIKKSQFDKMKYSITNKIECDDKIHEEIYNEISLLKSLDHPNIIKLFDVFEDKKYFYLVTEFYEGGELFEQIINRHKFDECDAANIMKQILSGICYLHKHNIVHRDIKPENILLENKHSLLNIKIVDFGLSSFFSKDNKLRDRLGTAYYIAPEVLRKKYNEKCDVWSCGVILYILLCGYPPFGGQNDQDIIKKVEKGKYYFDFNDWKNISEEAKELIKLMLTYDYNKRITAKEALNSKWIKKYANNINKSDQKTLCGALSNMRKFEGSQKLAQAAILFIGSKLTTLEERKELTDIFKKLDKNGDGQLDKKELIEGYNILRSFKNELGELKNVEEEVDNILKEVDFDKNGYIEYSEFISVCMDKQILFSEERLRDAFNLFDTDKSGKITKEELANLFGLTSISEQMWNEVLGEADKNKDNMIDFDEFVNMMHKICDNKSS
# [6] = target: Plasmodium falciparum protein kinase 6 (PK6, PF3D7_1337100) (UniProt Q8IDW1); experiment: PfPK6 kinase inhibitors, biochemical, TCAMS library (AID 1159586); conditions: recombinant PfPK6, Kinase-Glo ATP depletion luminescence
# Sequence of Plasmodium falciparum protein kinase 6 (PK6, PF3D7_1337100) (Q8IDW1 1-305): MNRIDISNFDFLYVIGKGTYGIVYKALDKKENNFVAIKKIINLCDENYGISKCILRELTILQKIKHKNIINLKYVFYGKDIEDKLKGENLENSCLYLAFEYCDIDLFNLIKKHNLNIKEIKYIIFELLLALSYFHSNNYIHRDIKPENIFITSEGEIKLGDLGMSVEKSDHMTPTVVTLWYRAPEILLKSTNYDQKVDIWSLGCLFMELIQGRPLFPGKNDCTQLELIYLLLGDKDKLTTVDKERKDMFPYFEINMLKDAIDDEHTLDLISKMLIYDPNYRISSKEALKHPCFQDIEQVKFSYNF
# [7] = target: Protein kinase 7 (PK7), Plasmodium falciparum 3D7 (PF3D7_0213400) (UniProt Q7YTF7); experiment: inhibition of Plasmodium PK7 catalytic activity – biochemical, TCAMS antimalarial set, Kinase-Glo luminescence (AID 1159587); conditions: recombinant PfPK7, Kinase-Glo ATP depletion luminescence
# Sequence of Protein kinase 7 (PK7), Plasmodium falciparum 3D7 (PF3D7_0213400) (Q7YTF7 1-343): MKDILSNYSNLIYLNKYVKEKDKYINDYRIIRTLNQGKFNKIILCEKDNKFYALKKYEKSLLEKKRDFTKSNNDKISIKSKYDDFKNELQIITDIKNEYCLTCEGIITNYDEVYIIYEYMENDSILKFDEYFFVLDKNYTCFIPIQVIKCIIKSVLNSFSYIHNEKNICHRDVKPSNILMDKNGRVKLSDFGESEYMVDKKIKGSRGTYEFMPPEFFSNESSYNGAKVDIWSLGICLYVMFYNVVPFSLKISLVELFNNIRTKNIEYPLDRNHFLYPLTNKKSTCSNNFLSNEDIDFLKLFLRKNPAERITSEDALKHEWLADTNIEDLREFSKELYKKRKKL
# [8] = target: Calcium-dependent protein kinase 4 (Plasmodium falciparum (isolate 3D7)) (UniProt Q8IBS5); experiment: PfCDPK4 kinase inhibitors, biochemical, TCAMS library (AID 1159588; cut-off not given, nearly all actives have IC50 up to about 0.91 µM); conditions: recombinant PfCDPK4, Kinase-Glo ATP depletion luminescence
# Sequence of Calcium-dependent protein kinase 4 (Plasmodium falciparum (isolate 3D7)) (Q8IBS5 whole entry, looked up): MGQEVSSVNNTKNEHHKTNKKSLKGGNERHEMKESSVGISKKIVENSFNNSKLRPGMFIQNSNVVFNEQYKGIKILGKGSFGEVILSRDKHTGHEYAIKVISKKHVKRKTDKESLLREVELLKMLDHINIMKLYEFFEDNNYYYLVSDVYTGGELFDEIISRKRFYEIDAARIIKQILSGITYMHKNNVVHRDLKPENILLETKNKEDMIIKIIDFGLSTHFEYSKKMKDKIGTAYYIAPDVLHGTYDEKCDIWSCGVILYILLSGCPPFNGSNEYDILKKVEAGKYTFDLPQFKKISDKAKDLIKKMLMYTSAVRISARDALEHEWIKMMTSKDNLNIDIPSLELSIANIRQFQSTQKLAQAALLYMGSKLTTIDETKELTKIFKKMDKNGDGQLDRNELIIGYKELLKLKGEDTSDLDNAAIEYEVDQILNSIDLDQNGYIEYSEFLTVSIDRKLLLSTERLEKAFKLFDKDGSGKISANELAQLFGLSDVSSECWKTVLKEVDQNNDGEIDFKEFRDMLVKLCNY
Compound,growth inhibition [1],inhibition [2],inhibition [3],growth inhibition [4],outcome [5],outcome [6],outcome [7],outcome [8]
COc1ccc(C2CC(=O)C3=C(C2)NC(C)=C(C(=O)OC(C)C)C3c2cccc(O)c2)cc1OC (stereo not given),85% (active),-2%,-4%,100% (active),inactive,inactive,inactive,inactive
CCN(CC)CCN(Cc1ccc(-c2ccc(C(F)(F)F)cc2)cc1)C(=O)Cn1c(CCc2cccc(C#N)c2)nc(=O)c2ccccc21,47%,36%,-1%,101% (active),inactive,inactive,inactive,inactive
O=C(NCc1ccc(C(=O)NCc2cccc3ccccc23)cc1)c1ccc(O)c(-c2ccc(Cl)c(Cl)c2)c1,31%,-10%,-2%,100% (active),inactive,inactive,inactive,inactive
CCOc1ccc2nc(-c3ccccc3)cc(NN=Cc3ccncc3)c2c1,101% (active),19%,0%,102% (active),inactive,inactive,inactive,inactive
COc1cc(NC(=O)N2CCOC(CCN3CCC(c4ccccc4)CC3)(c3ccc(Cl)c(Cl)c3)C2)cc(OC)c1OC (stereo not given),73% (active),15%,-2%,93% (active),inactive,inactive,inactive,inactive
CC(C)C[C@@H](/C=N/N1CC(=O)NC1=O)NC(=O)[C@H](CC(C)C)NC(=O)c1ccc(OCCN2CCOCC2)cc1,79% (active),11%,1%,94% (active),inactive,inactive,inactive,inactive
c1csc(-c2ccc3c(c2)CC(NCc2c[nH]c4cnccc24)C3)c1 (stereo not given),34%,9%,-1%,100% (active),inactive,inactive,inactive,inactive
COc1cc2c(cc1OC)CN(CCCCNC(=O)c1ccc(NC(=O)c3cc(Cl)cc(Cl)c3)cc1)CC2,75% (active),19%,-6%,99% (active),inactive,inactive,inactive,inactive
CCCOC(=O)C1=C(C)NC2=C(C(=O)CC(c3ccc(OC)c(OC)c3)C2)C1c1cccc(O)c1 (stereo not given),99% (active),-10%,-2%,100% (active),inactive,inactive,inactive,inactive
CCCCNCC(O)COc1ccccc1-c1ccc(N/N=C/c2cccc3ccccc23)nn1 (stereo not given),8%,38%,-4%,99% (active),inactive,inactive,inactive,inactive
C[C@H]1CN(Cc2cccc(-c3cc(CNC(=O)c4cccc(CN5CCN(C/C=C/c6ccccc6)CC5)c4)ccc3F)c2)CCN1,46%,98% (active),-2%,98% (active),inactive,inactive,inactive,inactive
O=C(NC1CCCCN(Cc2ccccc2O)C1)c1cccc(Cl)c1 (stereo not given),30%,15%,-4%,86% (active),inactive,inactive,inactive,inactive
N#Cc1ccc2c(c1)CCN(CCC1CCC(NC(=O)Nc3cnc4ccccc4c3)CC1)C2 (stereo not given),9%,14%,6%,93% (active),inactive,inactive,inactive,inactive
CC(=O)CC(=O)N1CCN(c2ccccc2)CC1,-6%,54% (active),-1%,85% (active),inactive,inactive,inactive,inactive
CC(C)c1cc(Oc2c(I)cc(CCN=C(N)N)cc2I)ccc1O,54% (active),19%,3%,98% (active),inactive,inactive,inactive,inactive
c1ccc2c(c1)CN(Cc1ccsc1)CC1(CCN(Cc3c[nH]c4cnccc34)CC1)O2,75% (active),38%,-2%,87% (active),inactive,inactive,inactive,inactive
CCC(CC)(Cc1ccccc1)NC(=O)[C@H](Cc1ccc(OC)c(OC)c1)Nc1ccc(C#N)c2ccccc12,69% (active),16%,0%,90% (active),inactive,inactive,inactive,inactive
CN1CCN(Cc2ccc(-c3cc4c(Nc5ccc(OCc6cccc(F)c6)c(Cl)c5)ncnc4s3)[nH]2)CC1,99% (active),23%,2%,101% (active),inactive,inactive,inactive,inactive
CCc1ccc(C2CCN(CCCCNC(=O)c3ccc(NC(=O)c4ccc(Cl)cc4)cc3)CC2)cc1,63% (active),15%,-3%,100% (active),inactive,inactive,inactive,inactive
COc1ccc(Cl)c(CC2c3cc(O)c(Cl)cc3CCN2C)c1 (stereo not given),72% (active),9%,-1%,98% (active),inactive,inactive,inactive,inactive
